Results filed as inconclusive are left out. The source made the active and inactive calls. How the source made its calls: active means hit-call score of the fitted dose curve at least 0.9, where 1 is the maximum; inconclusive means response in the unintended direction; inactive means score below 0.9.

For orientation: AC50 means the concentration giving half of the maximal activity seen.

Test [1] is described as follows: TOX21_p53_BLA_p2_viability: Viability Assessment in the Tox21 HCT-116 p53 Agonism Beta-lactamase Assay, Phase 2 (AID 2283591).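 Further: compound exposure lasted 16 h at 37 °C; actives lower the ATP signal meaning cytotoxicity.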 The method, boiled down: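 HCT116 p53-bla cells, 4000/well, dosed after 5 h plating (217-fold dilution of DMSO stocks) and incubated 16 h at 37C. Viability taken as cellular ATP by CellTiter-Glo luminescence after 30 min RT; signal loss marks cytotoxicity.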

Test [2] has as its target Cellular tumor antigen p53 (Homo sapiens) (UniProt P04637). In words: TOX21_p53_BLA_p2_ratio: Tox21 HCT-116 p53 Agonism Beta-lactamase Assay, Ratio, Phase 2 (AID 2283592). The method, boiled down:
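Read-out is the blue/green (460/530 nm, 405 nm excitation) ratio after 2 h CCF4-AM loading, fitted as gain versus DMSO. Compounds, pinned at 217-fold dilution from DMSO stocks, stayed 16 h on HCT-116 beta-lactamase reporter cells seeded 5 h earlier.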

Test [3] in a line: TOX21_p53_BLA_p3_viability: Viability Assessment in the Tox21 HCT-116 p53 Agonism Beta-lactamase Assay, Phase 3 (AID 2283593).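 Further: cells exposed to compound for 16 h before reading.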 The method, boiled down: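 HCT116 cells, 4000/well, dosed 5 h after plating by pin transfer (217-fold dilution from DMSO stock) and incubated 16 h at 37C, 5% CO2. Viability read as ATP luminescence with CellTiter-Glo after 30 min at room temperature.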

Test [4] deals with Cellular tumor antigen p53 (Homo sapiens) (UniProt P04637). In words: TOX21_p53_BLA_p3_ratio: Tox21 HCT-116 p53 Agonism Beta-lactamase Assay, Ratio, Phase 3 (AID 2283596). The method, boiled down: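 Cells were seeded at 4000/well, rested 5 h at 37C, then dosed with DMSO compound solutions (217-fold dilution) for 16 h. CCF4-AM substrate was loaded for 2 h at room temperature, and the 460/530 nm emission ratio was fitted for gain of signal versus DMSO.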
Cellular tumor antigen p53 (Homo sapiens), sequence (P04637 whole entry, looked up): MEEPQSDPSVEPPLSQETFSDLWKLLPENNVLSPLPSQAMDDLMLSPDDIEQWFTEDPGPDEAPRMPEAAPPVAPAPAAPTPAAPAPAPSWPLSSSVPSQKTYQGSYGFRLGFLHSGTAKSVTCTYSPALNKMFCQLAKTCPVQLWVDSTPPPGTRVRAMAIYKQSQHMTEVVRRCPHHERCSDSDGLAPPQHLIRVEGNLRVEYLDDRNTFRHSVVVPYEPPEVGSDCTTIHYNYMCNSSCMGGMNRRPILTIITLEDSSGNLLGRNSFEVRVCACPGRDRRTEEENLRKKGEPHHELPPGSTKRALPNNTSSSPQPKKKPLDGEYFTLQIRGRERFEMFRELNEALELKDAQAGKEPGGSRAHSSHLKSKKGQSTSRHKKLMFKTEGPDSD

Test [5] can be described thus: TOX21_p53_BLA_p4_viability: Viability Assessment in the Tox21 HCT-116 p53 Agonism Beta-lactamase Assay, Phase 4 (AID 2283597).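 Further: hits lower the luminescence signal meaning cytotoxicity.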 The method, boiled down: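 Cytotoxicity as reduced cellular ATP (CellTiter-Glo luminescence, 30 min room temperature), measured in the same wells following the CCF4 FRET p53 reading. Human HCT-116 cells received compounds in DMSO (217-fold dilution) for 16 h.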

The target in test [6] is Cellular tumor antigen p53 (Homo sapiens) (UniProt P04637). Briefly: TOX21_p53_BLA_p5_ratio: Tox21 HCT-116 p53 Agonism Beta-lactamase Assay, Ratio, Phase 5 (AID 2283599). The method, boiled down:
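HCT-116 p53-bla cells (4000/well) plated 5 h, dosed with compound (217-fold DMSO dilution) for 16 h at 37 C; CCF4-AM substrate 2 h at room temperature. Activity is the 460/530 nm emission ratio (405 nm excitation), fitted in gain-of-signal direction versus DMSO.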

The nature of test [7]: TOX21_p53_BLA_p5_viability: Viability Assessment in the Tox21 HCT-116 p53 Agonism Beta-lactamase Assay, Phase 5 (AID 2283600). The method, boiled down:
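Viability came from CellTiter-Glo ATP luminescence, read after 30 min at room temperature. Before this, HCT-116 p53-bla cells (4000/well) had 16 hours of compound exposure at 37C, with DMSO stocks diluted 217-fold on transfer.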

Test [8] has as its target Cellular tumor antigen p53 (Homo sapiens) (UniProt P04637). Briefly: TOX21_p53_BLA_p4_ratio: Tox21 HCT-116 p53 Agonism Beta-lactamase Assay, Ratio, Phase 4 (AID 2283601). The method, boiled down: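 HCT-116 p53 beta-lactamase reporter cells (4000/well) preincubated 5 h, then compound (217-fold dilution of DMSO stock) for 16 h at 37C. CCF4-AM substrate added 2 h at room temperature; 460/530 nm emission ratio fitted upward versus DMSO.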

As for `O=C(O)CCCl`, the result in test [1], in test [2], in test [3], in test [4], in test [5] and in test [6] was inactive. The molecule was classed as inactive in test [7] and in test [8].

Consider `NC(=O)c1ccccc1C(N)=O`, for which the molecule was classed as inactive in test [1], in test [3], in test [4], in test [5], in test [7] and in test [8]. Besides, the AC50 in test [2] was 72.7 µM (active); in test [6], 73.1 µM (active).

As for `O=C(O)c1cc(-c2ccccc2)nc2ccccc12`, the call in test [1], in test [2], in test [3], in test [4], in test [5] and in test [6] was inactive. The result in test [7] and in test [8] was inactive.

Turning to `NC(=O)NS(=O)(=O)c1ccc(N)cc1`, the call in test [1], in test [2], in test [3], in test [4], in test [5] and in test [6] was inactive. For the same molecule, the molecule was classed as inactive in test [7] and in test [8].

Regarding `CCCCCCOc1ccc(C(=N)N(CCCC)CCCC)c2ccccc12`, the AC50 in test [1] was 23 µM (active); in test [2] it was 32.7 µM (active); in test [3], 23 µM (active); in test [4] it was 36.4 µM (active); in test [5] it was 10.1 µM (active); in test [6], 29.5 µM (active). Moreover, the AC50 is 23 µM (active) in test [7] and 19.9 µM (active) in test [8].

Take `CCCCCCCC[P+](CCCCCCCC)(CCCCCCCC)CCCCCCCC`: the AC50 in test [1] was 15.8 µM (active); in test [2], 29.2 µM (active); in test [3], 13.3 µM (active); in test [4] it was 13.4 µM (active); in test [5] it was 21.6 µM (active); in test [6] it was 13.2 µM (active). For the same molecule, the AC50 is 13.6 µM (active) in test [7] and 31.7 µM (active) in test [8].

On to `COc1cc(O)cc(O)c1`, for which the result in test [1], in test [2], in test [3], in test [4], in test [5] and in test [6] was inactive. Further, the result in test [7] and in test [8] was inactive.

With `Cc1ccc(S(=O)(=O)NC(=O)NC2CCCCCCC2)cc1`, the molecule was called inactive in test [1], in test [2], in test [3], in test [4], in test [5] and in test [6]. The call in test [7] and in test [8] was inactive.

Regarding `CCCCCCCCS(=O)C(C)Cc1ccc2c(c1)OCO2` (stereo unspecified), the AC50 in test [1] was 78.9 µM (active); in test [2], 39.3 µM (active); in test [4], 90.9 µM (active); in test [5] it was 74.7 µM (active); in test [6], 86.8 µM (active); in test [7] it was 58.2 µM (active). Further, the AC50 in test [8] is 88.7 µM (active). In test [3], the outcome was inactive.

For `CCCC1([C@H](O)C/C=C/[C@H]2[C@H](O)CC(=O)[C@@H]2CCCCCCC(=O)OC)CCC1`, the molecule was classed as inactive in test [1], in test [2], in test [3], in test [4], in test [6] and in test [7]. Besides, in test [8], the outcome was inactive. For the same molecule, the AC50 in test [5] is 36.3 µM (active).

Turning to `CC(C)OC(=O)CCCCC(=O)OC(C)C`, the molecule was called inactive in test [1], in test [3], in test [4], in test [5] and in test [7]. The values for the AC50 in test [2], in test [6] and in test [8] were 60.5 µM (active), 71.9 µM (active) and 69 µM (active), respectively.

As to `Clc1ccc(COC(Cn2ccnc2)c2ccc(Cl)cc2Cl)c(Cl)c1` (stereo unspecified), the molecule was called inactive in test [1], in test [3], in test [4], in test [5], in test [6] and in test [7]. The outcome in test [8] was inactive. The AC50 in test [2] is 17.3 µM (active).

Take `O=C1C=CC(=O)N1`: the call in test [1] and in test [7] was inactive. Besides, the AC50 in test [2] is 73.5 µM (active); in test [3], 69.8 µM (active); in test [4] it was 70.8 µM (active); in test [5], 79.4 µM (active); in test [6], 82.4 µM (active); in test [8], 70.3 µM (active).

On to `CCCCNc1cc(C(=O)O)cc(S(N)(=O)=O)c1Oc1ccccc1`, for which the result in test [1], in test [2], in test [3], in test [4], in test [5] and in test [6] was inactive. The molecule was called inactive in test [7] and in test [8].

With `Nc1c2c(nc3c1CCC3)CCCC2`, the molecule was classed as inactive in test [1], in test [2], in test [3], in test [4], in test [5] and in test [6]. Also, the outcome in test [7] and in test [8] was inactive.

As for `CC1(S(=O)(=O)O)CC(=O)c2ccccc2C1=O` (stereo unspecified), the molecule was classed as inactive in test [1], in test [3], in test [5], in test [7] and in test [8]. Also, the AC50 is 34.5 µM (active) in test [2], 43.4 µM (active) in test [4] and 36.7 µM (active) in test [6].

As to `O=C(O)c1ccc(-n2nc(-c3ccccc3O)nc2-c2ccccc2O)cc1`, the result in test [1], in test [2], in test [3], in test [4], in test [5] and in test [6] was inactive. The result in test [7] and in test [8] was inactive.

For `CN[C@H]1CC[C@@H](c2ccc(Cl)c(Cl)c2)c2ccccc21`, the AC50 in test [1] was 33.6 µM (active); in test [3] it was 42 µM (active); in test [5], 34.6 µM (active); in test [8], 36.8 µM (active). Moreover, the result in test [2], in test [4], in test [6] and in test [7] was inactive.

For `N=C1N=C(N)c2cc3ccccc3cc21`, the AC50 in test [1] was 23.6 µM (active); in test [2], 11.6 µM (active); in test [3], 38.5 µM (active); in test [4], 18.5 µM (active); in test [5] it was 21 µM (active); in test [6] it was 15 µM (active). Also, the AC50 is 27.4 µM (active) in test [7] and 19.8 µM (active) in test [8].

Turning to `OC[C@]1(O)OC[C@@H](O)[C@H](O)[C@@H]1O`, the molecule was called inactive in test [1], in test [2], in test [3], in test [4], in test [5] and in test [6]. For the same molecule, the molecule was called inactive in test [7] and in test [8].

As for `O=[N+]([O-])c1ccc(O)c2ncccc12`, the call in test [1], in test [2], in test [3], in test [4], in test [6] and in test [7] was inactive. Besides, the result in test [8] was inactive. Moreover, in test [5], the AC50 was 23 µM (active).

Consider `C=C1CC[C@H](O)C/C1=C/C=C1\CCC[C@]2(C)[C@@H]([C@H](C)CCCC(C)(C)O)CC[C@@H]12`, for which the AC50 is 12.8 µM (active) in test [1]; 19.2 µM (active) in test [2]; 13.7 µM (active) in test [3]; 27.6 µM (active) in test [4]; 12.8 µM (active) in test [5]; 23.2 µM (active) in test [6]. Besides, the values for the AC50 in test [7] and in test [8] were 13.1 µM (active) and 18.6 µM (active), respectively.
